# Data reported in PubChem BioAssay AID1508633 (National Center for Advancing Translational Sciences (NCATS), 2021).
# Inconclusive results are not listed. Activity calls are given as the source filed them. Calls follow the shape of the dose curve; as a rule, active = well fitted inhibition curve with a large enough effect; inconclusive = small, poorly fitted or top-dose-only effect; inactive = no such curve, though single readings can be large or run the other way.
# Test system: zebrafish ABCB5 (Abcb5) multidrug transporter
# Assay: qHTS for characterization and localization of zebrafish homologs of the human ABCB1 multidrug transporter: ABCB5 transfected cells
# Conditions: CellTiter-Glo luminescence viability, 72 h
# Source text: The zebrafish has emerged as a potential model to study the blood-brain barrier (BBB) given its similarities with mammalian systems. However, little information has been available with regard to homologous ATP-binding cassette transporters expressed at the zebrafish BBB. Two transporters that are highly expressed at the human BBB are P-glycoprotein (P-gp, encoded by the ABCB1 gene) and ABCG2 (encoded by the ABCG2 gene). In this study, we focus on characterization of P-gp homologs in the zebrafish, which has two genes that are homologous to human ABCB1 - abcb4 and abcb5. We generated stably-transfected cell lines to determine their substrate specificities. […] Zebrafish abcb4 also colocalized with claudin 5 expression in brain endothelial cells.
# A high-throughput screen was performed as previously described on empty vector transfected cells, P-gp-overexpressing MDR-19 cells and cells transfected with full-length zebrafish abcb4 (ZF Abcb4) or abcb5 (ZF Abcb5). Briefly, cells were plated into 1536-well plates at a density of 500 cells/well in 5 uL media. […] CellTiter-Glo reagent (Promega) was dispensed into the wells, incubated for 5 min and luminescence was read on a ViewLux instrument (Perkin-Elmer). […]
row,Structure (SMILES),Potency
1,C=CCON=C(C[C@H]1O[C@@H]2O[C@]3(C)CC[C@@H]4[C@H](C)CC[C@@H]([C@H]1C)[C@@]24OO3)[C@H]1O[C@@H]2O[C@]3(C)CC[C@H]4[C@H](C)CC[C@@H]([C@@H]1C)[C@@]24OO3,526 nM (active)
2,C[C@@H]1[C@@H](CC(C[C@H]2O[C@@H]3O[C@]4(C)CC[C@@H]5[C@H](C)CC[C@@H]([C@H]2C)[C@@]35OO4)C[S+](=O)([O-])c2ccc(COC(=O)N(C)C)cc2)O[C@@H]2O[C@]3(C)CC[C@H]4[C@H](C)CC[C@@H]1[C@@]24OO3 (some centres not stated),590 nM (active)
